# Measurements published in PubChem BioAssay (NCATS).
# Inconclusive results are not listed. Entries that show only a call come without a potency. Calls of active or inactive are those of the source. Calls follow the shape of the dose curve; as a rule, active = well fitted activation curve with a large enough effect; inconclusive = small, poorly fitted or top-dose-only effect; inactive = no such curve, though single readings can be large or run the other way.
# Target: D(1A) dopamine receptor (Homo sapiens) (UniProt P21728)
# Sequence (P21728 whole entry, looked up): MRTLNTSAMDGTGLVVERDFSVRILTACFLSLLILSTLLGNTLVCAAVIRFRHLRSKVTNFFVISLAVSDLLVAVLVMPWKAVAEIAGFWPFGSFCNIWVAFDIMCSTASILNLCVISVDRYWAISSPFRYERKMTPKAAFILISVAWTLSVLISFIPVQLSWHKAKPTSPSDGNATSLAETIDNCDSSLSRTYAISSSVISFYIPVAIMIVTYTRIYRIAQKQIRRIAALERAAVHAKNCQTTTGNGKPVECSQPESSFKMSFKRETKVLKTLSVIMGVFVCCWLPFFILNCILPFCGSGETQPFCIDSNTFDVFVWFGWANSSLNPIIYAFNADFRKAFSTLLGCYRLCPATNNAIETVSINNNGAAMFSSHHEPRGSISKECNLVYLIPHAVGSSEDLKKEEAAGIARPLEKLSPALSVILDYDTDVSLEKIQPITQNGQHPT
# Experiment: HTS Assay for Allosteric Agonists of the Human D1 Dopamine Receptor: Primary Screen for Potentiators (AID 488982)
# Settings: HEK293 T-REx D1 inducible cells, calcium flux, kinetic fluorescence; series mostly up to 8.37 µM
# Text: Dopamine receptors (DARs) are involved in the etiology and/or therapy of a number of neuropsychiatric and endocrine disorders. For instance, all receptor-based antiparkinsonian drugs work via stimulating the […] DAR subtype whereas all FDA-approved antipsychotic agents are antagonists of this receptor. […] There are three different types of allosteric modulators that we are seeking, two of which will stimulate or augment receptor signaling, allosteric agonists and potentiators, while the third, allosteric antagonists, will attenuate receptor signaling. The present primary screening assay measures compound agonism by tracking calcium flux in a […], inducible Hek293 Trex D1 cell line.
# Freshly passaged cells are plated in 1536 well black, clear bottom plates at a density of 4000 cells/well in 3 ul of complete media containing 1x tetracycline inducer. After an overnight incubation at 30 C in 5% CO2, cells are loaded with 2 ul of the no wash Calcium Assay Kit (ABD Bioquest) and incubated at room temperature for 30 to 90 minutes. A 10 cycle (1 second/cycle) baseline measurement is taken and then the FDSS online 1536 pintool delivers 23 nl of compound library (as well as dopamine controls) to the plate. The plate is measured for kinetically at 1 cycle/sec for 180 seconds and is considered to be the agonist portion of the assay (eg, compounds which activate a positive calcium response during this portion are flagged as potential agonists). Following the 180 second read, 1 ul of an EC20 of dopamine is delivered by an onboard pipette head. Measurements are taken kinetically for an additional 180 seconds.
row,Compound,Potency
1,C[N+]1(C)CCc2cc3c(cc2[C@H]1[C@@H]1OC(=O)c2c1ccc1c2OCO1)OCO3,inactive
2,COc1cc(CC(C)N)c(OC)cc1I (stereo not given),inactive
3,C[C@@H]1O[C@@H](O[C@H]2C[C@@H](O)[C@]3(CO)[C@@H]4C(CC[C@]3(O)C2)[C@@]2(O)CC[C@H]([C@@H]3COC(=O)C3)[C@@]2(C)C[C@H]4O)[C@H](O)[C@H](O)[C@H]1O (stereo not given in full),inactive
4,CN1CCc2cc(O)cc3c2[C@H]1Cc1ccc(O)c(O)c1-3,inactive
5,COc1ccc(OC)c(C(O)C(C)N)c1 (stereo not given),inactive
6,CC(=O)NBr,inactive
7,Cc1o[nH]c(=O)c1CC(N)C(=O)O (stereo not given),inactive
8,CN(N=O)c1ccc(O)c(O)c1,inactive
9,CCCN1CCc2cccc3c2[C@H]1Cc1ccc(O)c(O)c1-3,inactive
10,NCCCP(=O)(O)O,inactive
11,C[N+]1(C)CCOC(O)(c2ccc(-c3ccc(C4(O)C[N+](C)(C)CCO4)cc3)cc2)C1 (stereo not given),inactive
12,CCCC[N+]1(C)C2CC(OC(=O)[C@H](CO)c3ccccc3)CC1C1OC12 (stereo not given in full),inactive
13,C[C@H](N)CN1CCc2ccc(Br)cc21,inactive
14,CCCN1CCC[C@@H](c2cccc(O)c2)C1,inactive
15,N=C(N)c1ccc(CS(=O)(=O)F)cc1,inactive
16,c1ccc2c(c1)[I+]c1ccccc1-2,inactive
17,O=[N+]([O-])/C=C/c1ccc2c(c1)OCO2,inactive
18,C[N+](C)(C)CCOC(=O)CBr,inactive
19,OC1CCCCC1N1CCC(c2ccccc2)CC1 (stereo not given),inactive
20,NC(N)=Nc1ccc2[nH]c3c(c2c1)C[C@@]1(O)[C@H]2Cc4ccc(O)c5c4[C@@]1(CCN2CC1CC1)[C@H]3O5,inactive

row,Compound,Potency
1,CCOC(=O)c1ncn2c1[C@@H]1CCCN1C(=O)c1cc(OC)ccc1-2,inactive
2,C[N+]1(C)C2CCC1CC(OC(=O)c1c[nH]c3ccccc13)C2 (stereo not given),inactive
3,NC(=O)c1ccc(OCC(O)CN2CC=C(c3ccc(F)cc3)CC2)cc1 (stereo not given),inactive
4,O=S1(=O)N(CCN2CC=C(c3c[nH]c4cc(F)ccc34)CC2)c2cccc3c2N1CCC3,inactive
5,CCCn1c(=O)c2[nH]c(C3CCCC3)nc2n(CCCOC(=O)c2ccc(S(=O)(=O)F)cc2)c1=O,inactive
6,Oc1ccc2c3c1O[C@H]1c4oc5ccccc5c4C[C@@]4(O)C(C2)N(CC2CC2)CCC314 (stereo not given in full),inactive
7,O=[N+]([O-])c1ccc2nc(N3CCNCC3)ccc2c1,inactive
8,COc1ccc2[nH]c3c(c2c1)CCNC3,inactive
9,Nc1ccc(CCN2CCN(c3cccc(C(F)(F)F)c3)CC2)cc1,inactive
10,CO[C@H]1CC=C2CCN3CCC4=C(CC(=O)OC4)[C@]23C1,inactive
11,C[C@@H]1O[C@H](C[N+](C)(C)C)CS1,inactive
12,CCn1cnc2c(Nc3cccc(Cl)c3)nc(N[C@@H]3CCCC[C@@H]3N)nc21,inactive
13,O=c1c2ccccc2[se]n1-c1ccccc1,inactive
14,O=C(O)c1cc[c]([Hg][Cl])cc1,inactive
15,CC(N)c1cccc(Cl)c1Cl (stereo not given),inactive
16,CC(=O)c1c(O)c(C)c(O)c(Cc2c(O)c3c(c(C(=O)/C=C/c4ccccc4)c2O)OC(C)(C)C=C3)c1O,inactive
17,C[C@]12Cc3cn4c(nc3C=C1CCC1C2CC[C@@]2(C)[C@H]1CC[C@@]2(O)C#N)nc1ccccc14 (stereo not given in full),inactive
18,NNC(N)=O,inactive
19,NC(=O)CI,inactive
20,Cc1sc2ccccc2c1CC1=NCCN1,inactive
